From PubChem BioAssay (NCATS)
Results filed as inconclusive are left out. A call without a number means that no potency is given here. Calls of active or inactive are those of the source. The call rests on the fitted dose curve; in most records, active means well fitted inhibition curve with a large enough effect; inconclusive means small, poorly fitted or top-dose-only effect; inactive means flat fitted curve, though single readings scatter.

Target: Calcium and integrin-binding protein 1 (Homo sapiens) (UniProt Q99828)
Test: Primary qHTS for Identification of Calcium Integrin Binding Protein 1 (CIB1) Competitor (AID 1508620);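 further: GST tagged CIB1 binding a fluorescein labelled alphaIIb integrin peptide tracer; top concentration of the series differs between compounds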
Conditions: CIB1-GST / FITC-alphaIIb peptide fluorescence polarization; series mostly up to 114 µM
Outline: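 Fluorescence polarization competition: CIB1-GST (1 uM final) preincubated with compound 15 min at room temperature, then FITC-labeled alphaIIb peptide (100 nM final) added for another 15 min. Polarization read at Ex 480/Em 540.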

Calcium and integrin-binding protein 1 (Homo sapiens), sequence (Q99828 whole entry, looked up): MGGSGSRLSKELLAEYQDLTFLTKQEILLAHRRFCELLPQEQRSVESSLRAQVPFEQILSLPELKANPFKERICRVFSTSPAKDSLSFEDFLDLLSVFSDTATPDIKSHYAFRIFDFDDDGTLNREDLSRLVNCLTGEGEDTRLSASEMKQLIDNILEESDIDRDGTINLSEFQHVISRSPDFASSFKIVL

**Q.** How did the Potency turn out when C[C@@H]1CN(S(=O)(=O)c2c(F)cccc2F)CCN1S(=O)(=O)c1ccc2c(c1)OCCO2 was run?
**A.** inactive

**Q.** Which Potency does the source give for COc1ccc([S+](=O)([O-])N2CCN([S+](=O)([O-])c3ccc4c(c3)OCCO4)CC2)c(OC)c1 here?
**A.** inactive

**Q.** Cc1cccc(-n2cnc3cc(C(=O)N4CCOCC4)ccc32)c1 was tested. Which Potency did it give?
**A.** inactive

**Q.** How did the Potency turn out when CCn1cnc2c(Nc3cccc(Cl)c3)nc(C#N)nc21 was run?
**A.** inactive

**Q.** CCCCN(C)C(=O)Cn1nc(-c2ccc(F)cc2)ccc1=O was tested. Which Potency did it give?
**A.** inactive

**Q.** With N#Cc1ccc(CSc2nc3ncc(Br)cc3[nH]2)cc1 as the molecule, how does the Potency read?
**A.** inactive

**Q.** For COc1ccc(C=O)cc1COc1ccc(NC(C)=O)cc1, which Potency is on record?
**A.** inactive

**Q.** Which Potency does the source give for Cc1nnc(-c2cnn(C)c2N)n1CCc1cccs1 here?
**A.** inactive

**Q.** For CC(=O)Nc1sc2c(c1-c1cncnc1)CCNC2, which Potency is on record?
**A.** inactive

**Q.** For Fc1ccc(-c2nc(-c3ccncc3)nc3ccccc23)cc1F, which Potency is on record?
**A.** inactive

**Q.** CN(C)c1ccccc1-c1csc(N2CCC(C(N)=O)CC2)n1 was tested. Which Potency did it give?
**A.** inactive

**Q.** For Cc1ccc(OCCn2c(CCNC(=O)c3ccc(Cl)cc3)nc3ccccc32)cc1, which Potency is on record?
**A.** inactive

**Q.** With COc1ccc(NC(=O)c2[nH]c(C)c(C(C)=O)c2C)cc1S(=O)(=O)Nc1ccc(C#N)cc1 as the molecule, how does the Potency read?
**A.** inactive

**Q.** With COc1ccc(-c2nc3ccccc3c(=O)n2Cc2ccco2)cc1COc1c(C)cccc1C as the molecule, how does the Potency read?
**A.** inactive

**Q.** Which Potency does the source give for CCOC(=O)c1ccc(-c2ccc3ncnc(NCc4ccc(C)o4)c3c2)o1 here?
**A.** inactive

**Q.** With Cc1cccc(-c2ccc3ncnc(NCc4cc(C)cs4)c3c2)c1 as the molecule, how does the Potency read?
**A.** inactive

**Q.** How did the Potency turn out when CCCCN1C(=O)c2ccccc2NC1c1ccc(OC)c(COc2ccc(NC(C)=O)cc2)c1 (stereo not given) was run?
**A.** inactive

**Q.** With O=C(Nc1nc(Nc2cc(F)cc(F)c2)nc(NC2CCCC2)n1)OCc1ccccc1 as the molecule, how does the Potency read?
**A.** inactive

**Q.** For Nc1ccccc1OCCn1c(CCNC(=O)C2CCCCC2)nc2ccccc21, which Potency is on record?
**A.** inactive

**Q.** For O=C(c1ccccc1)N1CCN(c2nc(-c3cccs3)nc3ccccc23)CC1, which Potency is on record?
**A.** inactive

**Q.** How did the Potency turn out when Cc1cc(C)n2ncc(C(=O)Nc3ccc4c(c3)OCO4)c2n1 was run?
**A.** inactive

**Q.** For O=C(O)c1ccc2c(c1)C(=O)N([C@H](Cc1c[nH]c3ccccc13)C(=O)O)C2=O, which Potency is on record?
**A.** inactive

**Q.** Which Potency does the source give for O=S(=O)(Nc1nc(-c2ccccc2C(F)(F)F)nc2ccccc12)c1ccc(-c2ccnc(C(F)(F)F)c2)cc1 here?
**A.** inactive

**Q.** For Oc1cc(NCc2ccccc2)cc2cccnc12, which Potency is on record?
**A.** inactive

**Q.** Which Potency does the source give for O=C(NCc1nnc(-c2cc3ccccc3[nH]2)o1)c1ccccc1 here?
**A.** inactive

**Q.** For O=c1c2[nH]c3cc(Br)sc3c2cnn1Cc1ccccc1F, which Potency is on record?
**A.** inactive

**Q.** With Cc1cccc(C)c1-n1c(SCC(=O)Nc2ccc(F)cc2)nnc1-c1cccc([S+](=O)([O-])N2CCCC2)c1 as the molecule, how does the Potency read?
**A.** inactive

**Q.** For O=C(COC(=O)CNC(=O)c1ccccc1)Nc1ccccc1Cl, which Potency is on record?
**A.** inactive

**Q.** For NNC(=O)C(C(=O)OCc1ccccc1)c1ccccc1 (stereo not given), which Potency is on record?
**A.** inactive

**Q.** For COc1ccc(NC(=O)C2=C(C)NC(Nc3nc4ccccc4o3)=NC2c2ccccc2Br)cc1 (stereo not given), which Potency is on record?
**A.** inactive

**Q.** How did the Potency turn out when Cc1ccc(S(=O)(=O)N2CCN(c3nc(C#N)nc4ccccc34)CC2)cc1 was run?
**A.** inactive

**Q.** COc1ccc(C2Nc3ccccc3C(=O)N2Cc2ccccc2C)cc1COc1ccc(NC(C)=O)cc1 (stereo not given) was tested. Which Potency did it give?
**A.** inactive

**Q.** How did the Potency turn out when Cc1ccnc(NC(=S)N2CCN(c3ccc4ccccc4n3)CC2)c1 was run?
**A.** inactive

**Q.** N=c1c2c(ccn1CCc1ccccc1)Oc1ccc3ccccc3c1C2c1ccccc1 (stereo not given) was tested. Which Potency did it give?
**A.** inactive

**Q.** Which Potency does the source give for NC1CCN(c2nc(-c3ccc(Br)cc3)cs2)CC1 here?
**A.** inactive

**Q.** How did the Potency turn out when Cc1ccc(C2N=C(Nc3nc4ccccc4o3)NC3=C2C(=O)CCC3)s1 (stereo not given) was run?
**A.** inactive

**Q.** Cc1cc(C)nc(NC(=S)N2CCN(c3ncccc3C(F)(F)F)CC2)c1 was tested. Which Potency did it give?
**A.** inactive

**Q.** Which Potency does the source give for CC(=O)Nc1sc2c(c1-c1ccc3nc[nH]c3c1)CCNC2 here?
**A.** inactive

**Q.** With COc1ccc(-c2nc3ccccc3c(=O)n2Cc2ccccc2)cc1CNc1ccc(NC(C)=O)cc1 as the molecule, how does the Potency read?
**A.** inactive

**Q.** COc1cccc(-c2nnc3n2N=C(c2ccccc2OC)CS3)c1 was tested. Which Potency did it give?
**A.** inactive
